According to PubChem BioAssay (NCATS):
Where “and” joins values, the source holds several entries; their conditions need not be identical. Equal entries are not always repeated. Records with an inconclusive call do not appear. Calls of active or inactive are those of the source. Unless noted, calls follow the shape of the full dose curve.

Legend:
[1] = Primary qHTS for inhibitors of SARS-S pseudo-typed particle cell entry (AID 1479145); conditions: outcome: dose series up to 57.1 µM unless noted; also: nearly all actives have a fitted effect of over 45% in size; also: potency is read from the fitted curve at half-maximal effect
[2] = Primary qHTS for Huh7 cytotoxicity: counterscreen for inhibitors of MERS-S pseudotyped particle cell entry (AID 1479147); conditions: outcome: dose series up to 57.1 µM unless noted; also: potency is read from the fitted curve at half-maximal effect
[3] = Primary qHTS for inhibitors of MERS-S pseudo-typed particle cell entry (AID 1479149); conditions: outcome: dose series up to 57.1 µM unless noted; also: nearly all actives have a fitted effect of over 60% in size; also: potency is read from the fitted curve at half-maximal effect
[4] = Primary qHTS for Vero E6 cytotoxicity: counterscreen for inhibitors of SARS-S pseudo-typed particle cell entry (AID 1479150); conditions: outcome: dose series up to 57.1 µM unless noted
[5] = Primary qHTS to identify inhibitors of SARS-CoV-2 cell entry (AID 1645846); conditions: SARS-CoV-2 pseudovirus cell entry assay, luminescence; activity change, negative = inhibition: at 57.1 µM (top of the series) unless noted; also: nearly all actives have a fitted effect of over 45% in size; also: potency is read from the fitted curve at half-maximal effect
Method in brief: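 HEK293 cells stably expressing human ACE2, pre-treated 1 h with compound, then infected with MLV particles pseudotyped with Wuhan-Hu-1 spike (C-terminal 19-aa truncation). Luciferase luminescence after 48 h at 37 °C, normalised to spike PP and bald PP.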

[6] = Cytotoxicity counterscreen for inhibitors of SARS-CoV-2 cell entry (AID 1645845); conditions: outcome: dose series up to 57.1 µM unless noted; also: nearly all actives have a fitted effect of over 50% in size; also: potency is read from the fitted curve at half-maximal effect
Method in brief: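 After a 15 min room-temperature ATPLite 1step step, luminescence reflected ATP remaining in HEK293-ACE2 cells exposed to compound for 1 h plus 48 h at 37 C, with percent activity set by cell and no-cell controls.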

[7] = molecular target: Nuclear receptor subfamily 1 group I member 3 (Homo sapiens) (UniProt Q14994); assay: Primary qHTS for antagonist of constitutive androstane receptor (CAR) against the NCATS DSHEA and TCM libraries (AID 1794836; active = well fitted curve in the direction sought with a large enough effect; an effect the other way counts as inactive or inconclusive)
Sequence of Nuclear receptor subfamily 1 group I member 3 (Homo sapiens) (Q14994 whole entry, looked up): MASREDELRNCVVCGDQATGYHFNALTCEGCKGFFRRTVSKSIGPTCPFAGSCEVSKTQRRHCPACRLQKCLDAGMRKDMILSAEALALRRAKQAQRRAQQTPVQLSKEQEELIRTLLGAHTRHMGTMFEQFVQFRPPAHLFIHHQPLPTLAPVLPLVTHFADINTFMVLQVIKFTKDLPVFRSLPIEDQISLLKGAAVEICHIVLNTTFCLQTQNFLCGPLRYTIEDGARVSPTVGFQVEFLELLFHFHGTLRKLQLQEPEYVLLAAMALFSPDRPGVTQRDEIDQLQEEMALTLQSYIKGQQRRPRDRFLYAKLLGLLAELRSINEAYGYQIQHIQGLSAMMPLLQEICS
Method in brief: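 HepG2 cells stably carrying hCAR and a CYP2B6 luciferase reporter (2,500 cells/well) attached for 5 h, then received compounds with 48 uM CITCO for 24 h at 37C. ONE-Glo luminescence read antagonism; CellTiter-Fluor (405/540 nm) gave viability.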

[8] = molecular target: Peroxisome proliferator-activated receptor delta (Homo sapiens) (UniProt Q03181); assay: qHTS assay for small molecule agonists of peroxisome proliferator-activated receptor delta signaling (AID 588534)
Sequence of Peroxisome proliferator-activated receptor delta (Homo sapiens) (Q03181 whole entry, looked up): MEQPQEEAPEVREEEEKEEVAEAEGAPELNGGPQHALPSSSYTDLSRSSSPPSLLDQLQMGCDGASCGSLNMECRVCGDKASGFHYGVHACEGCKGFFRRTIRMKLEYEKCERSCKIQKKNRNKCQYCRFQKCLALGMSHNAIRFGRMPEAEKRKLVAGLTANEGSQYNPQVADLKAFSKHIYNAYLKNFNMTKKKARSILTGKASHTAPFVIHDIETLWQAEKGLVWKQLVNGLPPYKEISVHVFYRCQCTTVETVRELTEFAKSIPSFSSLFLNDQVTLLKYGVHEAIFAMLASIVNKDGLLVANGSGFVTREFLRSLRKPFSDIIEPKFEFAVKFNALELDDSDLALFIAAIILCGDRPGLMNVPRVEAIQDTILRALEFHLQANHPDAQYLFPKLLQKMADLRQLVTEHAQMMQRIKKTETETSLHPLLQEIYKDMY
Method in brief: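 Agonist-mode qHTS; reporter cells, 5 hrs 37 C pre-incubation; compound titration, 18 hrs 37 C; CCF4 dye, 2 hrs RT; fluorescence read. EC50/efficacy via Hill fit.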

[9] = molecular target: Cytochrome P450 2D6 (Homo sapiens) (UniProt P10635); assay: Cytochrome P450 family 2 subfamily D member 6 (CYP2D6) small molecule antagonists: luciferase biochemical (cell-free) qHTS assay (AID 1645840; active = well fitted curve in the direction sought with a large enough effect in the repeat runs; an effect the other way counts as inactive or inconclusive; also: potency is read from the fitted curve at half-maximal effect; nearly all actives have a fitted effect of over 55% in size)
Sequence of Cytochrome P450 2D6 (Homo sapiens) (P10635 whole entry, looked up): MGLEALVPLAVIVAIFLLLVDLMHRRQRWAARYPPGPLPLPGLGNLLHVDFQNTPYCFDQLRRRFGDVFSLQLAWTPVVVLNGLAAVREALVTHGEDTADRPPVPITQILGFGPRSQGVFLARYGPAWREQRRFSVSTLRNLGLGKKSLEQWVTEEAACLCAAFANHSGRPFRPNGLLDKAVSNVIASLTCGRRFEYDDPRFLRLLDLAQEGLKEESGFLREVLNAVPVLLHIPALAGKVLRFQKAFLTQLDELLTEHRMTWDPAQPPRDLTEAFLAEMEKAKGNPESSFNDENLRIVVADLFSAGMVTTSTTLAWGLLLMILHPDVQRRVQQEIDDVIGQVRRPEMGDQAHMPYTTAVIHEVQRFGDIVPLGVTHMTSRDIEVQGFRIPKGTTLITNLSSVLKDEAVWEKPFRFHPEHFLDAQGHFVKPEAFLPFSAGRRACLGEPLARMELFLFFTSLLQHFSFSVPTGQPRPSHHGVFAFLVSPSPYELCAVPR
Method in brief: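 P450-Glo CYP2D6 system: proluciferin substrate converted by enzyme to luciferin, read by luminescence proportional to activity. Enzyme-substrate mix with compound 10 min at room temperature, then NADPH regeneration 1 h before detection reagent.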

[10] = molecular target: Cytochrome P450 2C9 (Homo sapiens) (UniProt P11712); assay: Cytochrome P450 family 2 subfamily C member 9 (CYP2C9) small molecule antagonists: luciferase biochemical (cell-free) qHTS assay (AID 1645842; active = well fitted curve in the direction sought with a large enough effect in the repeat runs; an effect the other way counts as inactive or inconclusive; also: potency is read from the fitted curve at half-maximal effect; nearly all actives have a fitted effect of over 55% in size)
Sequence of Cytochrome P450 2C9 (Homo sapiens) (P11712 whole entry, looked up): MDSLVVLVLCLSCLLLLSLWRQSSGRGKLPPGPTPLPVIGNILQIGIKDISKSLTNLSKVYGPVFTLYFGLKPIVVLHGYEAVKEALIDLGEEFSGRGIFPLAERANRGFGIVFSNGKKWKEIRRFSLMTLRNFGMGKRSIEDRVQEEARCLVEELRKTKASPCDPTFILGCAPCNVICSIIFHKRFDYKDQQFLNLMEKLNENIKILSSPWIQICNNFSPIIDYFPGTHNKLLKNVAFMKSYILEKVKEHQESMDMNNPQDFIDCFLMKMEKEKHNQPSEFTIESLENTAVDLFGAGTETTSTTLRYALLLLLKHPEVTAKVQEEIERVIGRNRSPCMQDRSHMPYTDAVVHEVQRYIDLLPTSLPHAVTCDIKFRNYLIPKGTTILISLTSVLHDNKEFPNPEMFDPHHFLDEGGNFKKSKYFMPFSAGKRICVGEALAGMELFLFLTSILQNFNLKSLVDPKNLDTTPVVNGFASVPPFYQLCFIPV
Method in brief: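 P450-Glo CYP2C9 system: proluciferin substrate with enzyme in mix containing 0.4% BSA, 10 min at room temperature, then NADPH regeneration solution added and incubated 1 h at 37C. Detection reagent stopped reaction; luminescence read after 20 min as RLU.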

[11] = molecular target: Glutathione peroxidase 1 (Homo sapiens) (UniProt P07203); assay: Primary qHTS Assay for Inhibitors of Recombinant Selenoprotein Glutathione Peroxidase 1 (GPX1) (AID 1845191; active = well fitted curve in the direction sought with a large enough effect; an effect the other way counts as inactive or inconclusive; also: nearly all actives have a fitted effect of over 65% in size)
Sequence of Glutathione peroxidase 1 (Homo sapiens) (P07203 whole entry, looked up): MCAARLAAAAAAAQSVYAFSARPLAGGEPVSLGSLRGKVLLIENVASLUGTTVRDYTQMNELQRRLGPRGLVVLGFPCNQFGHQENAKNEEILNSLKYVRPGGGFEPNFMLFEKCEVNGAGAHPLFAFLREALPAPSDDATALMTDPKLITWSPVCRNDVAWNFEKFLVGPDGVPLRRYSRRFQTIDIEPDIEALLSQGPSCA
Method in brief: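 GPX1 10 nM, GR 100 nM, GSH 1 mM, NADPH 0.5 mM, CHP 0.5 mM (final). 30-min cpd preincubation, RT. Ex340/Em450 read t=0, t=15 min.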

CCN(CC)CCOC(=O)c1cccnc1
-32.2%: activity change, negative = inhibition [5]
inactive: Potency [1] | Potency [2] | Potency [3] | Potency [4]

CCCCCC/C=C\CCCCCCCC(=O)O
inactive: Potency [1] | Potency [2] | Potency [3] | Potency [6] | Potency [7]

CC(=O)OCC(=O)[C@@]1(O)CC[C@H]2[C@@H]3C[C@H](C)C4=CC(=O)C=C[C@]4(C)[C@H]3[C@@H](O)C[C@@]21C
inactive: Potency [1] | Potency [2] | Potency [3] | Potency [6] | Potency [5]

O=C(O)CC(O)CC(O)/C=C/c1c(C2CC2)nc2ccccc2c1-c1ccc(F)cc1 (configuration not stated)
inactive: Potency [1] | Potency [2] | Potency [3] | Potency [6] | Potency [5]

CC(C)CCCC(C)NC(C)C (configuration not stated)
inactive: Potency [1] | Potency [2] | Potency [3] | Potency [6]
-25.3%: activity change, negative = inhibition [5]

O=C(O)[C@H](O)[C@@H](O)[C@H](O)[C@H](O)CO
inactive: outcome [8] | Potency [1] | Potency [2] | Potency [3] | Potency [4] | Potency [6]

CC(C)=C/C(C)=N\Nc1nncc2ccccc12
inactive: Potency [1] | Potency [2] | Potency [3] | Potency [5]

COCC1=C(C(=O)O)N2C(=O)[C@@H](NC(=O)/C(=N\OC)c3csc(N)n3)[C@H]2SC1
-16.5%: activity change, negative = inhibition [5]
inactive: Potency [1] | Potency [2] | Potency [3] | Potency [4]

CC=CC1C(C(=O)OCc2c(F)c(F)c(COC)c(F)c2F)C1(C)C (configuration not stated)
active: Potency [9] 6.74 µM | Potency [10] 10.7 µM
inactive: Potency [1] | Potency [2] | Potency [3] | Potency [6]

C=C/C=C\CC1=C(C)[C@@H](OC(=O)[C@H]2[C@H](C=C(C)C)C2(C)C)CC1=O
inactive: Potency [1] | Potency [2] | Potency [3] | Potency [4] | Potency [11]

C=C[C@@H]1C[C@]1(NC(=O)[C@@H]1C[C@@H](Oc2ncc(OC)c3ccc(Cl)cc23)CN1C(=O)[C@@H](NC(=O)OC(C)(C)C)C(C)(C)C)C(=O)NS(=O)(=O)C1CC1
inactive: Potency [1] | Potency [2] | Potency [4]

CCC(C(=O)O)[C@H]1CC[C@H](C)[C@H]([C@@H](C)[C@H](O)[C@H](C)C(=O)[C@H](CC)[C@H]2OC3(C=C[C@@H](O)[C@]4(CC[C@@](C)([C@H]5CC[C@](O)(CC)[C@H](C)O5)O4)O3)[C@H](C)C[C@@H]2C)O1 (some centres not stated)
active: Potency [1] 3.98 µM | Potency [2] 7.94 µM | Potency [3] 0.891 µM | Potency [6] 2.51 µM

O=C(CCc1ccc(O)cc1)c1c(O)cc(O)cc1O[C@@H]1O[C@H](CO)[C@@H](O)[C@H](O)[C@H]1O
0.14% and -17.3%: activity change, negative = inhibition [5]
inactive: Potency [1] | Potency [2] | Potency [3] | Potency [4]

CN1CCN(CCCN2c3ccccc3Sc3ccccc32)CC1
active: Potency [1] 28.2 µM | Potency [2] 31.6 µM | Potency [3] 31.6 µM | Potency [5] 31.6 µM

C#C[C@]1(O)CC[C@@H]2[C@@H]3CCC4=CCCC[C@@H]4[C@H]3C(=C)C[C@@]21CC
3.84%: activity change, negative = inhibition [5]
inactive: Potency [1] | Potency [2] | Potency [3] | Potency [4]

CN(C)c1ccc(C(=C2C=CC(=[N+](C)C)C=C2)c2c(O)c(S(=O)(=O)[O-])cc3cc(S(=O)(=O)O)ccc23)cc1
inactive: Potency [1] | Potency [2] | Potency [3] | Potency [4]
-12.7%: activity change, negative = inhibition [5]

ClCC1CO1 (configuration not stated) (tested in a mixture with another compound)
inactive: Potency [1] | Potency [2] | Potency [3] | Potency [4]
-15.1%: activity change, negative = inhibition [5]
